Experimental data as given in PubChem BioAssay (Tox21).
Unmarked numbers belong to inactive results. Results filed as inconclusive are left out. Where a call stands in place of a potency, no number is given. Activity calls are given as the source filed them. Unless noted, calls follow the shape of the full dose curve.

Key:
[1] = target: Glucocorticoid receptor (Homo sapiens) (UniProt P04150); experiment: qHTS assay to identify small molecule antagonists of the glucocorticoid receptor (GR) signaling pathway (AID 720692; active = well fitted inhibition curve with a large enough effect in the signal ratio in the repeat runs, not every such curve was filed as active; the % refers to the signal ratio; also: potency is read from the fitted curve at half-maximal effect)
Glucocorticoid receptor (Homo sapiens), sequence (P04150 whole entry, looked up): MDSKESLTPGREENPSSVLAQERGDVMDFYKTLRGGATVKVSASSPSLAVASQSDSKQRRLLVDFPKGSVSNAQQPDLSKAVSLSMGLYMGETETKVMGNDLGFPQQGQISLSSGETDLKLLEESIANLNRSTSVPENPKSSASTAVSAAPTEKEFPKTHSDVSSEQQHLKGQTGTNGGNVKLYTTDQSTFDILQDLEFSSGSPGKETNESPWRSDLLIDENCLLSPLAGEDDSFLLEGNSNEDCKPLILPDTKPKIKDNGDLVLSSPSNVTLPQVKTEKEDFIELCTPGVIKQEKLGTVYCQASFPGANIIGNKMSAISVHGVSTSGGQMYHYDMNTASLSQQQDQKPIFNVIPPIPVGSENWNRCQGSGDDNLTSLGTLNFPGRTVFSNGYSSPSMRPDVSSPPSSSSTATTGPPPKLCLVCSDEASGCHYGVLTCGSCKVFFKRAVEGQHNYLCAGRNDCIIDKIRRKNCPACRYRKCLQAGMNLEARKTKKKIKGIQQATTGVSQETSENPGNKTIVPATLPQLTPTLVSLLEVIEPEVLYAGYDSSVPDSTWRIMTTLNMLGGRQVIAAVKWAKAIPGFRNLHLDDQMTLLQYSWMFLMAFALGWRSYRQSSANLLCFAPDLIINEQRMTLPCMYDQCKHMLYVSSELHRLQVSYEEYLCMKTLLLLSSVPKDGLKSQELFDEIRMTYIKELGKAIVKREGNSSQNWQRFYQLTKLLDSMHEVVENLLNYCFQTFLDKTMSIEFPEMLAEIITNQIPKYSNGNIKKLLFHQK
Procedure, shortened: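 Dexamethasone (5 nM final) stimulated a stably integrated GRE-beta-lactamase reporter in HeLa cells during 18 h co-incubation with compounds; signal was quantified as fluorescence intensity of B/G FRET substrate after 2 h.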

[2] = target: Aromatase (Homo sapiens) (UniProt P11511); experiment: qHTS assay to identify aromatase inhibitors (AID 743083; active = well fitted curve in the direction sought with a large enough effect in the repeat runs; an effect the other way counts as inactive or inconclusive; also: nearly all actives have a fitted effect of over 55% in size; also: potency is read from the fitted curve at half-maximal effect)
Aromatase (Homo sapiens), sequence (P11511 whole entry, looked up): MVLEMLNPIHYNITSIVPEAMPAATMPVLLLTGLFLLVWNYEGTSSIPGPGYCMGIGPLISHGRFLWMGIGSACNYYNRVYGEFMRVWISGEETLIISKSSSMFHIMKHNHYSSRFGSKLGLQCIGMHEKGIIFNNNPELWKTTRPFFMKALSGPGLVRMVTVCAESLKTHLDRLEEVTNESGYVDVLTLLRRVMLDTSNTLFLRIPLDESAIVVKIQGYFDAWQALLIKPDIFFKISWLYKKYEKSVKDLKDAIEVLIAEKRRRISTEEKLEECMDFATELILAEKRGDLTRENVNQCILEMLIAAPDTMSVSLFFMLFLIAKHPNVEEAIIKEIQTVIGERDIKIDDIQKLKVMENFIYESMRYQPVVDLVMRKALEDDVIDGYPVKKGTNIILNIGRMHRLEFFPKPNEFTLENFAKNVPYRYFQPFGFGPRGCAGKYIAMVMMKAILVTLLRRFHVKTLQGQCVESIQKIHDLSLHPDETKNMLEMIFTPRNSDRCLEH

[3] = target: Aryl hydrocarbon receptor (Homo sapiens) (UniProt P35869); experiment: qHTS assay to identify small molecule that activate the aryl hydrocarbon receptor (AhR) signaling pathway (AID 743085; active = well fitted curve in the direction sought with a large enough effect in the repeat runs; an effect the other way counts as inactive or inconclusive; also: nearly all actives have a fitted effect of over 15% in size; also: potency is read from the fitted curve at half-maximal effect;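 as to activation: HG2L7.5c1 human HepG2 liver cells with stably integrated DRE-driven firefly reporter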)
Aryl hydrocarbon receptor (Homo sapiens), sequence (P35869 whole entry, looked up): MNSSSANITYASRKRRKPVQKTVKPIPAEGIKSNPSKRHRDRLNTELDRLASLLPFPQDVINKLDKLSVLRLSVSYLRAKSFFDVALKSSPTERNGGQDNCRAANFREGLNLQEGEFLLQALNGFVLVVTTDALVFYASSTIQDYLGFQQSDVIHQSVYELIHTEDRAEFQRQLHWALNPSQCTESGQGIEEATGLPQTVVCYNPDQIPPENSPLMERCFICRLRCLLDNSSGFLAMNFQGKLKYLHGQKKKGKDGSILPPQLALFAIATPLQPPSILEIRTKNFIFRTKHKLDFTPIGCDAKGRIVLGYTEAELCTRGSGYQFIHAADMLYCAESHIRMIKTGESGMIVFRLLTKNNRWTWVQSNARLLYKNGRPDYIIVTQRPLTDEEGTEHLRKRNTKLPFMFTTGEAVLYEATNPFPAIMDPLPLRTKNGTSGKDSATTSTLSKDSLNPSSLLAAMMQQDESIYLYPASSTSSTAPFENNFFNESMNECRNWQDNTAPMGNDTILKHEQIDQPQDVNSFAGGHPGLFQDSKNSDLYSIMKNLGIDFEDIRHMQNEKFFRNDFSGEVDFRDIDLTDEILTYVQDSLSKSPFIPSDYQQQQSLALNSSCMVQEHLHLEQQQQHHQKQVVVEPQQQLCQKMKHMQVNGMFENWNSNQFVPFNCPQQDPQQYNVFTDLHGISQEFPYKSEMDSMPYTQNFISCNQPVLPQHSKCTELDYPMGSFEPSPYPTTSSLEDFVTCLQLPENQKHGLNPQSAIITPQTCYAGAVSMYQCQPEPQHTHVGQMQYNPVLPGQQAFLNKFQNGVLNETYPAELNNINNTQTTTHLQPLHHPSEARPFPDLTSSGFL
Procedure, shortened: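 Luminescence (ONE-Glo) from a dioxin-responsive-element luciferase reporter in HG2L7.5c1 HepG2 cells after 24 hr compound exposure at 37C; viability measured by CellTiter-Fluor fluorescence beforehand.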

[4] = qHTS assay to identify small molecule agonists of the estrogen related receptor (ERR) signaling pathway from Tox21 library (AID 1224849); conditions: ERR reporter cell line, ONE-Glo luciferase, 18 h; at 92.4 µM (top of the series) unless noted; also: nearly all actives have a fitted effect of over 15% in size
Procedure, shortened: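 Six hours post-seeding at 37 C/5% CO2, ERR cells receive DMSO-solubilised compounds; after 18 h at 37 C, ONE-Glo reagent is applied and luminescence recorded.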

[5] = Caspase-3/7 induction in HepG2 cells by small molecules, qHTS assay (AID 1346978; active = well fitted curve in the direction sought with a large enough effect in the repeat runs; an effect the other way counts as inactive or inconclusive; also: nearly all actives have a fitted effect of over 15% in size)
Procedure, shortened: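 Caspase-3/7 induction was measured by Caspase-Glo 3/7 luminescence (30 min, room temperature) after a 17 hr compound exposure of wild-type HepG2 cells seeded at 2,000 per well and pre-incubated 5 hr.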

[6] = target: Acetylcholinesterase (Homo sapiens) (UniProt P22303); experiment: Acetylcholinesterase (AChE) small molecule antagonists: colormetric cell-based qHTS assay (AID 1347395); also: nearly all actives have a fitted effect of over 30% in size
Acetylcholinesterase (Homo sapiens), sequence (P22303 whole entry, looked up): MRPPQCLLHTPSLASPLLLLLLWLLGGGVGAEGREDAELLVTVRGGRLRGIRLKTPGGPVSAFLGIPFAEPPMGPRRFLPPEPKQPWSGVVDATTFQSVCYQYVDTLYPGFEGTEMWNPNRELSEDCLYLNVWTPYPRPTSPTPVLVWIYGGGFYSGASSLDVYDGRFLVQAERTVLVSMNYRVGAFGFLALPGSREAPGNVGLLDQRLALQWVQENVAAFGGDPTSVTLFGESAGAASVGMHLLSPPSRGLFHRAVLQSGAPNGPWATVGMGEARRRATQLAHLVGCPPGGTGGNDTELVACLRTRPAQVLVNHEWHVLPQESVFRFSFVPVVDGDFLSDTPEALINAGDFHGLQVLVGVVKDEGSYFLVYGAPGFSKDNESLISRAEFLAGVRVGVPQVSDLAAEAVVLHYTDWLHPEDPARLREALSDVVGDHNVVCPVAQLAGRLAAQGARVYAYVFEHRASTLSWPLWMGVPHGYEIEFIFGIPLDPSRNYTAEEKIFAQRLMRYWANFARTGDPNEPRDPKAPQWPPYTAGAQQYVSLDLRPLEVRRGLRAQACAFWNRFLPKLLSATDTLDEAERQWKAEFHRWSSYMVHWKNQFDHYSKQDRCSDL
Procedure, shortened: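 Colorimetric readout: DTNB quantifies thiocholine from acetylthiocholine hydrolysed by endogenous AChE of SH-SY5Y cells (2,000/well, plated overnight). Compound pretreatment 30 min, substrate incubation 90 min, both 37 C.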

[7] = target: Acetylcholinesterase (Homo sapiens) (UniProt P22303); experiment: Acetylcholinesterase (AChE) small molecule antagonists: enzyme-based qHTS assay (AID 1347397); conditions: Potency: AChE enzyme activity inhibition; outcome: AChE enzyme activity inhibition; also: nearly all actives have a fitted effect of over 55% in size
Procedure, shortened: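 Absorbance-based detection of thiocholine with DTNB served as the read-out. Recombinant human AChE was exposed to compound for 30 min at RT before a 10 min RT incubation with acetylthiocholine.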

[8] = target: Acetylcholinesterase (Homo sapiens) (UniProt P22303); experiment: Acetylcholinesterase (AChE) small molecule antagonists: fluorescence cell-based qHTS assay (AID 1347398); conditions: Potency: AChE activity; outcome: AChE activity; also: nearly all actives have a fitted effect of over 50% in size
Procedure, shortened: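 Fluorimetric cell-based assay: intact SH-SY5Y cells, 30 min compound preincubation at 37 C, acetylthiocholine substrate with thiol probe Thiolite Green, 40 min RT development, fluorescence 490/520 nm.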

[9] = target: Acetylcholinesterase (Homo sapiens) (UniProt P22303); experiment: Acetylcholinesterase (AChE) small molecule antagonists: enzyme-based qHTS assay with human liver microsomes (AID 1347399); conditions: Potency: qHTS inhibition; outcome: qHTS inhibition; also: nearly all actives have a fitted effect of over 60% in size
Procedure, shortened: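 Recombinant human AChE (50 mU/mL in the enzyme mix) and human liver microsomes (0.25 mg/mL final) were preincubated with compound and NADPH (0.25 mg/mL final) for 30 min at 37 C. Acetylthiocholine/DTNB was then added; thiocholine was read colorimetrically after 10 min at room temperature.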

[10] = qHTS assay for small molecule agonists of the p53 signaling pathway (AID 651631); also: nearly all actives have a fitted effect of over 15% in size
Procedure, shortened: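 Readout was fluorescence from the LiveBLAzer FRET substrate, applied for 2 h at room temperature after 16 h compound exposure at 37 °C. Cells were the p53RE-bla HCT-116 line, with beta-lactamase driven by p53 response elements.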

[11] = qHTS assay to identify small molecule agonists of H2AX (AID 1224845; active = well fitted activation curve with a large enough effect in the signal ratio in the repeat runs, not every such curve was filed as active; the % refers to the signal ratio)
Procedure, shortened: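 Phospho-H2AX Ser139 measured by HTRF (ex 320 nm; em 665 and 620 nm) after 24 hr antibody incubation. Compounds, 15 concentrations, 0.76% DMSO, were applied to CHO-K1 cells for 3hr at 37C before lysis.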

SMILES | Potency [1] | Potency [2] | Potency [3] | activity change, positive = activation [4] [%] | Potency [5] | Potency [6] | Potency [7] | Potency [8] | Potency [9] | Potency [10] | Potency [11]
Nc1ccc(N)c2ccccc12 | 24.5 µM (active) | 3.06 µM (active) | 0.968 µM (active) | -69.5 | inactive | inactive | inactive | inactive | inactive |  | 
C=CCOC(=O)c1ccccc1C(=O)OCC=C |  | inactive | inactive |  |  | inactive | inactive | inactive | inactive | inactive | inactive
